Measurements reported in ChEMBL document CHEMBL3988442, “University of Dundee, Small-Polar-MMV Screening Library” (2021).
Screen size: about 69,000 compounds; about 1,000 (1.4%) showed an effect of 50% or more. The full list was thinned out, with strong results kept by preference.

System: Leishmania donovani
Assay: Leishmania intramacrophage assay
Assay type: functional, organism-based
Set-up: scale not given: in the data most compounds retested in dose-response had high values

Structure (SMILES): Cc1ccc(N(Cc2ccco2)C(=O)CC2=NN(C)C(=O)C2)cc1
- Percent Effect (30.3 µM, […]): 6.943%

Structure (SMILES): CCN1CCCC(O)(c2nc(C)c(CCOc3ccc(F)cc3)s2)CC1 (configuration not stated)
- Percent Effect (30.3 µM, […]): 11.02%

Structure (SMILES): CC(=O)NCc1nc(CCOc2ccc(Cl)cc2)no1
- Percent Effect (30.3 µM, […]): 7.139%

Structure (SMILES): COc1ccc(OCCc2sc(C3(O)CCCNCC3)nc2C)cc1.Cl (configuration not stated)
- Percent Effect (30 µM, 30.03 µM): 10.27%

Structure (SMILES): COc1ccc(OCc2sc(C3(O)CCCNCC3)nc2C)cc1.Cl (configuration not stated)
- Percent Effect (30 µM, 30.03 µM): 9.769%

Structure (SMILES): CCCN1CCCC(O)(c2nc(C)c(COc3ccccc3)s2)CC1 (configuration not stated)
- Percent Effect (30.3 µM, […]): -5.482%

Structure (SMILES): Cc1nc(C2(O)CCCNCC2)sc1CCOc1ccccc1.Cl (configuration not stated)
- Percent Effect (30.3 µM, […]): 4.476%

Structure (SMILES): Cc1nc(C2(O)CCCNCC2)sc1CCOc1ccc(Cl)cc1.Cl (configuration not stated)
- Percent Effect (30 µM, 30.03 µM): 92.94%

Structure (SMILES): CC(C)(C)c1ncc(C(=O)NCCNS(C)(=O)=O)s1
- Percent Effect (30 µM): 20.12%

Structure (SMILES): CCOc1ccccc1C(CC(=O)Nc1ccc(C)cn1)NC(C)=O (configuration not stated)
- Percent Effect (30 µM, 30.03 µM): 34.79%

Structure (SMILES): COc1ccc2c(ccn2CCC(=O)Nc2n[nH]c(CC(C)C)n2)c1
- Percent Effect (30.3 µM, […]): -2.003%

Structure (SMILES): COc1cccc(CCC(=O)N2CCCC(n3cc(C)cn3)C2)c1 (configuration not stated)
- Percent Effect (30 µM, 30.03 µM): 9.343%

Structure (SMILES): Cc1cc(C(=O)N2CCCC2c2noc(C)n2)[nH]n1 (configuration not stated)
- Percent Effect (30.3 µM, […]): -9.431%

Structure (SMILES): Cc1nc(C)c(C(=O)N2CCC(O)(Cn3ccc4ccncc43)CC2)s1
- Percent Effect (30.3 µM, […]): -5.567%

Structure (SMILES): O=C(Nc1cccc(CN2CCOC2=O)c1)N1CCCC1
- Percent Effect (30.3 µM, […]): -5.143%

Structure (SMILES): Cc1noc(C)c1C(=O)N(C)Cc1nc(-c2ccccn2)no1
- Percent Effect (30 µM, 30.03 µM): 21.79%

Structure (SMILES): Cc1noc(C(C)C)c1C(=O)NCCN1CCCCCC1=O
- Percent Effect (30 µM, 30.03 µM): 20.26%

Structure (SMILES): O=C1CCC(C(=O)NCCOc2cccc(Cl)c2Cl)CN1 (configuration not stated)
- Percent Effect (30.3 µM, […]): 18.68%

Structure (SMILES): CN(C)[C@H]1CCCCN(C(=O)c2cccc(-c3cccc(F)c3)c2)C1
- Percent Effect (30.3 µM, […]): 60.02%

Structure (SMILES): CN(C)C1CCCN(C(=O)c2cccc(-c3ncc[nH]3)c2)CC1 (configuration not stated)
- Percent Effect (30.3 µM, […]): 21.12%

Structure (SMILES): CN(C)[C@H]1CCCCN(C(=O)c2cccc(N3CCS(=O)(=O)CC3)c2)C1
- Percent Effect (30.3 µM, […]): -11.54%

Structure (SMILES): Cc1ncc(CNC(CCO)C2CCCCC2)s1 (configuration not stated)
- Percent Effect (30.3 µM, […]): -3.67%

Structure (SMILES): Cc1nc(CN2C(=O)C[C@@H]3[C@@H]2CCN3S(C)(=O)=O)cs1
- Percent Effect (30.3 µM, […]): -12.74%

Structure (SMILES): Cc1nnc([C@@H]2C[C@H]3CN(C(=O)C4CC4)C[C@H]3O2)[nH]1
- Percent Effect (30.3 µM, […]): 15.1%

Structure (SMILES): Cc1ccc(C(C(=O)NC(C)(C)CN2CCCC2)N(C)C)cc1 (configuration not stated)
- Percent Effect (30.3 µM, […]): -34.55%

Structure (SMILES): Cc1cccc(C(C(=O)NC(C)(C)CN2CCCC2)N(C)C)c1 (configuration not stated)
- Percent Effect (30.3 µM, […]): 64.22%

Structure (SMILES): Cc1cccc(C(C(=O)NC(C)(C)CN2CCOCC2)N(C)C)c1 (configuration not stated)
- Percent Effect (30.3 µM, […]): -45.9%

Structure (SMILES): CCN(Cc1ccc2c(c1)OCO2)C(=O)NC(C)Cn1cccn1 (configuration not stated)
- Percent Effect (30 µM, 30.03 µM): -8.819%

Structure (SMILES): O=C1CCC(c2ccccc2)=NN1CN1CCCCCC1
- Percent Effect (30.3 µM, […]): 54.14%

Structure (SMILES): O=C1CCC(c2ccc(Cl)cc2)=NN1CN1CCSCC1
- Percent Effect (30.3 µM, […]): 35.07%

Structure (SMILES): O=C1CCC(c2ccc(Cl)cc2)=NN1CN1CCCCCC1
- Percent Effect (30.3 µM, […]): -2.466%

Structure (SMILES): Cc1cc2ccccc2n1CCC(=O)NCCCc1nnc(N)s1
- Percent Effect (30.3 µM, […]): 18.88%

Structure (SMILES): Cc1cc(C(F)F)nn1C(C)C(=O)NCc1ncc[nH]1 (configuration not stated)
- Percent Effect (30.3 µM, […]): 43.47%

Structure (SMILES): CCn1nc(C)c(CN2CCC(c3ccc(C(=O)O)cc3)C2)c1C (configuration not stated)
- Percent Effect (30.3 µM, […]): 54.96%

Structure (SMILES): Cc1nn(C)c(C)c1CN1CCCC(c2ccc(C(=O)O)cc2)C1 (configuration not stated)
- Percent Effect (30.3 µM, […]): 20.41%

Structure (SMILES): CCn1nc(C)c(CN2CCCC(c3ccc(C(=O)O)cc3)C2)c1C (configuration not stated)
- Percent Effect (30.3 µM, […]): 17.25%

Structure (SMILES): CCS(=O)(=O)CCN(C)Cc1cc(C)ccc1OC
- Percent Effect (30.3 µM, […]): 6.115%

Structure (SMILES): CC(=O)NCC(=O)N1CCN(CCN(C)C)c2ncccc2C1.O=C(O)C(F)(F)F.O=C(O)C(F)(F)F
- Percent Effect (30.3 µM, […]): 27.08%

Structure (SMILES): COCC(=O)NC[C@@]1(COc2cccnc2)C[C@@H](O)[C@@H](O)C1.Cl
- Percent Effect (30.3 µM, […]): -3.857%

Structure (SMILES): COC(=O)c1cccc(S(=O)(=O)NC(=O)COC2CCCC2)c1
- Percent Effect (30 µM): -0.3864%

Structure (SMILES): c1cncc(-c2ccnn2CN2CCOCC2)c1
- Percent Effect (30.3 µM, […]): -9.601%

Structure (SMILES): Clc1ccc(CN2CCN(Cn3nccc3-c3cccnc3)CC2)s1
- Percent Effect (30.3 µM, […]): 56.59%

Structure (SMILES): CC(C)(C)C(=O)N1CCN(Cn2nccc2-c2cccnc2)CC1
- Percent Effect (30.3 µM, […]): 7.096%

Structure (SMILES): c1cncc(-c2ccnn2CN2CCC3(CC2)OCCO3)c1
- Percent Effect (30.3 µM, […]): 24.88%

Structure (SMILES): c1cnc(N2CCN(Cn3nccc3-c3cccnc3)CC2)nc1
- Percent Effect (30.3 µM, […]): 61.02%

Structure (SMILES): CC(C)(C)CCN1CCN(Cn2nccc2-c2cccnc2)CC1
- Percent Effect (30.3 µM, […]): 14.91%

Structure (SMILES): COc1ccc(CC2CN(C(=O)c3ocnc3C)CCO2)cc1 (configuration not stated)
- Percent Effect (30.3 µM, […]): -6.657%

Structure (SMILES): N#Cc1ccccc1C(=O)N1C[C@H](CO)C[C@H](CN2CCCC2)C1
- Percent Effect (30 µM, 30.03 µM): 18.98%

Structure (SMILES): Cc1nc2ccnn2c(C)c1CCC(=O)N1CCN(CCO)CC1
- Percent Effect (30 µM): 14.29%

Structure (SMILES): CC(=O)N1CCCC(c2ccc(Cc3ccccc3)cn2)C1 (configuration not stated)
- Percent Effect (30.3 µM, […]): -26.06%

Structure (SMILES): Cc1nc(CN2CCO[C@H]3CN(C(=O)c4cscn4)C[C@H]32)cs1
- Percent Effect (30.3 µM, […]): 38.15%

Structure (SMILES): Cc1ccsc1CN1CCc2nc3ccsc3c(=O)n2CC1.Cl
- Percent Effect (30.3 µM, […]): 14.2%

Structure (SMILES): Nc1nc(NCCO)cc(N2CCc3c([nH]c4ccccc34)C2)n1
- Percent Effect (30.3 µM, […]): 50.32%

Structure (SMILES): CC(C)Cc1ncc2c(n1)CN(c1cc(NCCO)nc(N)n1)C2
- Percent Effect (30.3 µM, […]): 22.17%

Structure (SMILES): COc1ccc2[nH]c3c(c2c1)CN(c1cc(NCCO)nc(N)n1)CC3
- Percent Effect (30.3 µM, […]): 13.82%

Structure (SMILES): CC(=O)N1CCO[C@@H]2CN(Cc3ccccc3F)C[C@@H]2C1.O=C(O)C(F)(F)F
- Percent Effect (30.3 µM, […]): 6.292%

Structure (SMILES): O=C(NCc1cccs1)C1CNCC12CCOCC2.O=C(O)C(F)(F)F (configuration not stated)
- Percent Effect (30.3 µM, […]): 12.59%

Structure (SMILES): CC(C)CN1CCC(NC(=O)N(C)Cc2csc3ccccc23)CC1
- Percent Effect (30.3 µM, […]): 39.03%

Structure (SMILES): CCN1CCC(NC(=O)N(C)Cc2csc3ccccc23)CC1
- Percent Effect (30.3 µM, […]): 82.94%

Structure (SMILES): CN(Cc1csc2ccccc12)C(=O)NC1CCS(=O)(=O)C1 (configuration not stated)
- Percent Effect (30.3 µM, […]): 11.38%

Structure (SMILES): COc1ccc(CCC(=O)Nc2cccnc2N2CCCC2)cc1Br
- Percent Effect (30 µM, 30.03 µM): 33.61%

Structure (SMILES): Cc1ccc(CNC(=O)CN2CCOC(Cn3cncn3)C2)s1 (configuration not stated)
- Percent Effect (30 µM): 21.75%

Structure (SMILES): Cc1nc(Nc2nnc(C)s2)cc(C2CCCN2c2ccncn2)n1 (configuration not stated)
- Percent Effect (30.3 µM, […]): -2.613%

Structure (SMILES): CCC(NC(=O)C(C)(C)C)c1ccccc1C (configuration not stated)
- Percent Effect (30.3 µM, […]): -8.319%

Structure (SMILES): COCC(=O)N1CCN(C(=O)NC(C)C)CC2(CC(=O)N(C)C2)C1 (configuration not stated)
- Percent Effect (30.3 µM, […]): 56.1%

Structure (SMILES): CC(C)CC(=O)N1CCN(C(=O)NC(C)C)CC2(CC(=O)N(C)C2)C1 (configuration not stated)
- Percent Effect (30.3 µM, […]): -8.176%

Structure (SMILES): CC(=O)N1CCN(C(=O)NC(C)C)CC2(CC(=O)N(C)C2)C1 (configuration not stated)
- Percent Effect (30.3 µM, […]): 6.648%
